Screening data as filed in PubChem BioAssay.
Hits are enriched below; roughly 2.1% of the tested compounds scored in any of these assays.
SMARCA2 act = SMARCA2 (BRM) function activators, primary screen, cell-based, luminescence, high throughput; MG213 cells, MMTV-luciferase reporter, dexamethasone, overnight; activation, % at 9.1 µM; hit rate 1% among 370,000; AID 652017, 2013; in the data active = activation above about 7.8%
bovine MsrA act = bovine MsrA enzyme activators, primary screen, biochemical, absorbance, HTS; Methionine sulfoxide reductase A (Bos taurus); purified bovine MsrA, absorbance read-out; activation, % at 10.6 µM; hit rate 0.3% among 360,000; AID 602163, 2012; in the data active = activation above about 7.5%
ABCB6 inh MLPCN = ABCB6 transporter inhibitors, primary screen, K562-ABCB6 cells, flow cytometry, MLPCN library; ATP-binding cassette sub-family B member 6 (Homo sapiens), Q9NP58; K562-ABCB6 porphyrin accumulation, 1 h; active compounds read low; fluorescence ratio to DMSO, % at 10 µM; hit rate 0.19% among 360,000; AID 602162, 2011;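 active = fluorescence ratio to DMSO below 75%, the collection mean minus 3 SD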;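 note: signal is porphyrin accumulated inside mitochondria; lower ratio means ABCB6 inhibition with less porphyrin fluorescence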
Target sequence (Q9NP58 whole entry, looked up): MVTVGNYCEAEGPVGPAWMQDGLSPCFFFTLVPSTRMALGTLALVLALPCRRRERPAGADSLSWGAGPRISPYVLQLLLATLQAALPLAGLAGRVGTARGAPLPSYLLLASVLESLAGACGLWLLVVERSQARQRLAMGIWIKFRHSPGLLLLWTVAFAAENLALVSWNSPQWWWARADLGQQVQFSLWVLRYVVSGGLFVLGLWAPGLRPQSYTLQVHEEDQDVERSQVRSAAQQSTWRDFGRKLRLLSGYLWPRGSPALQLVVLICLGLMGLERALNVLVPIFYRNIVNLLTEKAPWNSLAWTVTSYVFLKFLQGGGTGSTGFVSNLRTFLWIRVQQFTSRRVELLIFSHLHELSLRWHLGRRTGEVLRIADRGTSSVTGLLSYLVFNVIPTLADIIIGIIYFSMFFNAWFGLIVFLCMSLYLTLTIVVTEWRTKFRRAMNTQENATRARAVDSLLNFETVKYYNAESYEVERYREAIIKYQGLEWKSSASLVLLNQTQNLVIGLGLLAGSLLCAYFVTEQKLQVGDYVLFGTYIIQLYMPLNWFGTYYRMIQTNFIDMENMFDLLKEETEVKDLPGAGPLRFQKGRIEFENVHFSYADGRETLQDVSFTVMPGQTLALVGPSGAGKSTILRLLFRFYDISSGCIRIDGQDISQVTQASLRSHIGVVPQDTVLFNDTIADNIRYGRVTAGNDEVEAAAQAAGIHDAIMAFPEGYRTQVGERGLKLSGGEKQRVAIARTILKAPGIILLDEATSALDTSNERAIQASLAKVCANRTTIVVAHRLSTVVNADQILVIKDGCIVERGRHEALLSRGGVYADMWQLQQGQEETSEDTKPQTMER
MsrA inh = bovine MsrA enzyme inhibitors, primary screen, biochemical, absorbance, HTS; inhibition, % at 15.5 µM; purified bovine MsrA, absorbance read-out; AID 651718, 2012; hit rate 0.75% among 360,000; Methionine sulfoxide reductase A (Bos taurus)
MsrA conf = bovine MsrA inhibitors, retest, confirmation, biochemical, absorbance, HTS; hit rate 41% among 2,300; AID 651822, 2012; shares compounds with MsrA inh; inhibition, % at 15.5 µM; purified bovine MsrA, absorbance read-out;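 note: coupled to thioredoxin reductase with NADPH and selenocystamine and DMSO as substrate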
A number is an active result; – = inactive; · = no result given. Cut-off read from the data, not from the text of the source, unless noted: active = inhibition above about 4.5%; inactive = the rest.

SMILES	SMARCA2 act	bovine MsrA act	ABCB6 inh MLPCN	MsrA inh	MsrA conf
N#Cc1cc([N+](=O)[O-])ccc1N1CCCC1	–	–	–	11	5.0
N#C/C(=C\Nc1ccccc1O)c1nc2ccccc2o1	–	–	–	9.7	7.7
CC(/C=N/NC(=O)c1sc(N)nc1C)=C\c1ccccc1	–	–	–	6.7	–
C(=N\n1cnnc1)/c1cn(-c2cccs2)nc1-c1ccccc1	–	–	–	4.8	–
O=C(N/N=C/c1cnc(N2CCOCC2)s1)c1ccccc1	–	–	–	5.2	5.1
COc1ccc2c(c1)CCCN2C(=O)C1CCCN(S(=O)(=O)c2cccc3cccnc23)C1 (centres undefined)	–	·	·	·	·
Cc1cc(NC(=O)COC(=O)C2CC(=O)N(c3ccc(Br)cc3)C2)no1 (centres undefined)	–	–	–	–	·
Cc1cccc(C(=O)Nc2ccc(C(=O)N/N=C/c3ccc(C)o3)cc2)c1	–	–	–	6.4	–
Cc1nc2sc(C(=O)NCc3ccc4c(c3)OCO4)c(N)c2c(C)c1Cl	–	·	·	·	·
N#Cc1cc(NC2CCCC2)c([N+](=O)[O-])cc1C#N	–	–	–	42.9	–
Oc1ccc(/C=N\Nc2nncc(-c3ccccc3)n2)cc1	–	–	–	5.8	–
COCCn1c(=S)[nH]c2sc3c(c2c1=O)CCCC3	–	–	–	5.5	–
O=C1Nc2ccc(Cl)cc2C(=O)C1(F)c1ccccc1 (centres undefined)	–	–	–	–	·
O=C(NC(=O)c1cccc(Cl)c1)OC[C@@H]1CCCN2CCCCC12 (some centres undefined)	–	–	–	–	·
CCCNC(=O)CCn1c(=S)oc2ccccc21	–	–	–	–	·
Cc1ccccc1C(=O)/C=C1\NC(=O)CS1	–	–	–	6.3	6.6
COc1ccc(/C=C2\Oc3cc(OCC(=O)N4CC(O)C[C@H]4C(=O)O)ccc3C2=O)c(OC)c1OC (some centres undefined)	–	–	–	4.9	–
O=Cc1ccc(N2CCCC2)c([N+](=O)[O-])c1	–	–	–	6.7	4.8
O=C(COc1ccc2oc(-c3ccco3)cc(=O)c2c1)N1CCCCC1	–	–	–	4.7	–
COc1ccc(/C=C/C(=O)c2ccncc2)c2ccccc12	–	–	–	8.3	–
Clc1cc2c(cc1/C=N/Nc1nc(N3CCOCC3)nc(N3CCOCC3)n1)OCO2	–	–	–	–	·
Cc1ccccc1-c1c(C)oc2cc(O)ccc2c1=O	–	–	–	4.9	–
Cc1ccc2nc(-c3ccc(NC(=O)CN4C(=O)NC(C)(c5ccc(OC(F)F)cc5)C4=O)cc3)sc2c1 (centres undefined)	–	–	–	4.7	–
C/C(C=NNC(=O)CSc1nnc(-c2ccc(Cl)cc2)n1-c1ccccc1)=C\c1ccccc1	–	·	·	·	·
COc1cc(-n2c(C)nc3cc(C(=O)N4CC(C)CC(C)C4)ccc32)cc(OC)c1OC (centres undefined)	–	·	·	·	·
SMILES	SMARCA2 act	bovine MsrA act	ABCB6 inh MLPCN	MsrA inh	MsrA conf
O=C(O)c1ccc(N/N=C/c2c(F)cccc2Cl)cc1	–	–	–	6.5	–
COc1ccccc1C(=O)NC1CCCCN(Cc2cccc(Cl)c2)C1=O (centres undefined)	–	·	·	·	·
CCCN(C(=O)CCc1cn(CCC)c2ccccc12)c1ccc(N(C)c2ccccn2)cc1	–	·	·	–	·
Cn1cc(C(=O)N/N=C/C(Br)=C/c2ccccc2)ccc1=O	–	–	–	6.7	5.7
O=[N+]([O-])c1cccc(COc2cccc(CO)c2)c1	–	–	–	–	·
Cc1cccc(N(CC(=O)N2CCN(C)CC2)S(=O)(=O)c2ccccc2)c1	–	–	–	–	·
CCCS(=O)(=O)c1c(S(=O)(=O)CCC)c2c(N)cccn2c1C(=O)OC	–	–	–	5.2	–
O=C1CCCCCC(=O)[C@H](O)C[C@H](c2ccccc2)O1	–	–	–	–	·
COc1ccc(-c2cc3ccc(OC(C)C(=O)O)cc3oc2=O)cc1 (centres undefined)	–	–	–	5.7	–
CC(=O)c1cc(-c2ccc(-c3ccccc3)c(F)c2)c(=O)n2c1CCC2	–	·	·	·	·
COc1ccc(-n2nnnc2C(c2cccs2)N2CCN(C/C=C/c3ccccc3)CC2)cc1 (centres undefined)	–	–	–	–	·
O=C(NCCc1c[nH]c2ccccc12)OCc1cn(Cc2cccc(F)c2)nn1	–	·	·	·	·
Cc1ccc(S(=O)(=O)N/N=C/c2cc(Br)ccc2O)cc1	–	–	–	4.9	–
CC(C)[C@@H]1CC2=C(C(=O)OC(C)(C)O2)[C@H](CCc2ccccc2)O1	–	–	–	–	·
Cc1cccc(OCCCn2c(=O)sc3ccccc32)c1	–	–	–	–	·
COc1ccc(-c2cc3ccc(OCC(N)=O)cc3oc2=O)cc1OC	–	–	–	5.6	–
COC(=O)[C@]12C[C@H](CC(=O)N3CCN(C(=O)C4CC4)CC3)C(=O)N(Cc3cccc4ccccc34)C1=C[C@H](C1CCCC1)O[C@@H]2C	–	·	·	·	·
C/C(=N\N=C(/N)SC1CC(=O)N(c2ccccc2)C1=O)c1cccs1 (centres undefined)	–	–	–	5.1	–
Cc1cc(NC(=O)c2c(F)cccc2Cl)n(-c2nc3ccccc3[nH]2)n1	–	–	–	–	·
Fc1cccc(/C=N/Nc2nc3ccccc3[nH]2)c1	–	·	·	4.7	–
Cc1ccccc1C1=NC(C(F)(F)F)(C(F)(F)F)c2c(n(C)c(=O)n(C)c2=O)N1	–	–	–	5.4	–
CSCCC(C(=O)NC1CCCC1)n1c(C2CCCC2)nc2ccccc21 (centres undefined)	–	·	·	–	·
COc1ccc(-c2csc(/C(C#N)=C/Nc3ccc4c(c3)OCCO4)n2)cc1	–	–	–	–	·
O=C(COC(=O)C1=NN(c2ccccc2)C(=O)CC1)Nc1ccc([N+](=O)[O-])cc1C(F)(F)F	–	–	–	12.1	10.6
O=C(N/N=C/C(Br)=C/c1ccccc1)c1cnccn1	–	–	–	6.3	4.6
SMILES	SMARCA2 act	bovine MsrA act	ABCB6 inh MLPCN	MsrA inh	MsrA conf
COc1cc(/C=N/NC2=NCCCCC2)ccc1O	–	–	–	–	·
C(=C\c1ccccc1)/C=N/Nc1nc(N2CCOCC2)nc(N2CCOCC2)n1	–	–	–	7.5	6.8
Cc1cc2c(c(=O)o1)[C@@]1(C(=O)Nc3ccccc31)C1=C(CCCC1=O)O2	–	·	·	–	·
O=C(O)c1ccccc1Nc1cc(Cl)c2nonc2c1[N+](=O)[O-]	–	–	–	–	·
Cc1ccc(/C=N/NC(=O)c2ccncc2)o1	–	–	–	5.7	4.6
CCCC(=O)OC12CCCN(C1)/C(=C/c1ccccc1)C2 (centres undefined)	–	·	·	·	·
CCN(CCC#N)c1ccc(/C=N/Nc2nc(C)cc(=O)[nH]2)c(C)c1	–	–	–	6.0	4.7
CC(=O)NC(C)C(=O)N1CCCC1C(=O)N1CCCC1C(=O)NC(C)C(=O)NC1C(=O)NC(CC(C)C)C(=O)NC2CCCCNC(=O)CCC(C(=O)NC(Cc3ccc(O)cc3)C(=O)O)NC(=O)C3CCC(=O)OCC(NC(=O)C4CCCN4C(=O)C(Cc4c[nH]c5ccccc45)NC2=O)C(=O)NC(CC(=O)OC1C)C(=O)NC(Cc1c[nH]c2ccccc12)C(=O)N3 (centres undefined)	–	·	·	·	·
O=C(NCc1ccccc1)OCCN1C(=O)CCC12CCC(c1ccc(Cl)cc1)CC2 (centres undefined)	–	·	·	·	·
Cc1cc(C)c2nc3sc(C(=O)N4CCOCC4)c(N)c3cc2c1	–	–	–	–	·
O=C(N/N=C/C(Cl)=C/c1ccccc1)c1ccncc1	–	–	–	4.9	–
